Laboratory results published in PubChem BioAssay AID504652 (National Center for Advancing Translational Sciences (NCATS), 2011).
Screen size: about 360,000 compounds; about 11,000 (3.1%) were called active. This is one part of a sample in which actives are shown more often than they occur. Unmarked numbers belong to inactive results. No stated cut-off is given here; in the data, active means activity change below about -30%; inactive means the rest.

target: D(1A) dopamine receptor (Homo sapiens) (UniProt P21728); assay: Antagonist of Human D 1 Dopamine Receptor: qHTS; settings: HEK293 TREx D1 cells, calcium flux, dopamine EC80; at 10 µM; hits give low values
Outline: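 Compound effects on dopamine-evoked calcium signalling were measured in tetracycline-induced HEK293 Trex D1 cells. Dopamine at EC80 followed a 180 s compound pre-read, and fluorescence was tracked kinetically for 180 s more.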
On the % scale 0 is the no-effect control and ±100 the full control effect.

Sequence of D(1A) dopamine receptor (Homo sapiens) (P21728 whole entry, looked up): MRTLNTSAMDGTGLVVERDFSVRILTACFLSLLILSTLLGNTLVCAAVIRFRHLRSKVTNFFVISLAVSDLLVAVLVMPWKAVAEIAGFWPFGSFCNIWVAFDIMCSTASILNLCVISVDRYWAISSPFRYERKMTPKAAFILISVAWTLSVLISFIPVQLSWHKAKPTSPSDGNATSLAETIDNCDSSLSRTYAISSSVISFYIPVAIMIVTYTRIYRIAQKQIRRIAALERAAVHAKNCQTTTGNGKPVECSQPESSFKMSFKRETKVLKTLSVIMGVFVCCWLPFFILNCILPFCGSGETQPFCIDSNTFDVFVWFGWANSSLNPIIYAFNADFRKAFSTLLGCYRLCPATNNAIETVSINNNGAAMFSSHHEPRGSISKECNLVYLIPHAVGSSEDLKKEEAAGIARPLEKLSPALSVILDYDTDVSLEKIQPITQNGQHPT

| SMILES | activity change, negative = inhibition |
| --- | --- |
| O=C(CSc1ncc(CO)n1Cc1ccc(F)cc1)NCc1ccco1 | -2.59% |
| Fc1ccccc1C(c1nnnn1Cc1ccc2c(c1)OCO2)N1CCN(Cc2ccccc2)CC1 (configuration not stated) | 19.9% |
| COc1ccc(-n2cc(-c3ccccc3)c3c(=S)nc[nH]c32)cc1 | -0.706% |
| CCc1cccc(CC)c1NC(=O)Cn1c(=O)c(-c2cc(C)ccc2NC(C)=O)nc2ccccc21 | -15.1% |
| COc1ccc(N(CC(=O)NCCc2ccc(Cl)cc2)S(=O)(=O)c2c(C)nn(C)c2C)cc1 | -19.7% |
| CCOC(=O)c1cccc(NC(=O)C2CCCN(S(=O)(=O)c3cnc[nH]3)C2)c1 (configuration not stated) | -31.2% (active) |
| O=C(O)CC/C(=C\c1cc2c(cc1Br)OCO2)c1nc2ccccc2s1 | -6.84% |
| COC(=O)CN1C(=O)CSc2ccc(S(=O)(=O)Nc3cc(C)ccc3C)cc21 | 7.51% |
| CCCCN1CC(c2nc3ccccc3n2CCCCOc2ccc(C)cc2C)CC1=O (configuration not stated) | -5.31% |
| COc1ccc(N2CCN(Cc3nc4c(c(=O)[nH]c(=O)n4C)n3Cc3ccc(Cl)cc3)CC2)cc1 | -1.05% |
| Cn1c(=O)c2c(nc(Oc3ccc(C#N)cc3)n2Cc2ccc(Cl)cc2Cl)n(C)c1=O | 17.3% |
| CCOC(=O)Cn1c(=O)n(C2CCCCC2)c2nc(-c3cccc(OC)c3)nc(C(N)=O)c21 | 8.07% |
| CN(c1ccccc1)S(=O)(=O)c1cccc(NC(=O)Cc2c(F)cccc2Cl)c1 | -47.4% (active) |
| Cc1ccc(C)c(S(=O)(=O)c2nnn3c2nc(N2CCOCC2)c2sccc23)c1 | -17.7% |
| COc1ccccc1CNC(=O)C1CCN(S(=O)(=O)c2ccc3c(c2)CC(C)N3C(=O)C2CC2)CC1 (configuration not stated) | -4.76% |
| COc1cccc(N2CCN(S(=O)(=O)c3ccc4c(c3)CCCN4C(C)=O)CC2)c1 | -35.4% (active) |
| COc1ccccc1N1CCN(CCCNC(=O)c2cnn(-c3ccccc3Cl)c2C2CCN(C(=O)OC(C)(C)C)CC2)CC1 | -8.92% |
| Cc1c(C)n(Cc2ccc(Cl)cc2)c2ccc(C(=O)NCCc3ccc(S(N)(=O)=O)cc3)cc12 | -36.4% (active) |
| CCC(C(=O)N1CCN(S(=O)(=O)c2sc(C(=O)O)c(C)c2C(=O)O)CC1)c1ccccc1 (configuration not stated) | -4.86% |

| SMILES | activity change, negative = inhibition |
| --- | --- |
| COc1ccc(S(=O)(=O)N(CC(=O)NCc2ccco2)c2ccc(F)cc2)cc1 | -3.07% |
| O=S(=O)(NC1CC1)c1ccc2c3c(cccc13)CC2 | -23.6% |
| CC(C)c1ccc(C2CC(=O)N3CN(C4CCCCC4)CSC3=C2C#N)cc1 (configuration not stated) | -4.95% |
| Cc1cc(C)cc(NC(=O)CCS(=O)(=O)c2cc3c4c(c2)CCN4C(=O)CC3)c1 | 20.6% |
| Cc1cc(C)c(NC(=O)Cn2c(SCC(=O)NCc3ccccc3)nc3ccccc32)c(C)c1 | 2.9% |
| O=C(O)C1CCN(c2ccc([N+](=O)[O-])cc2[N+](=O)[O-])CC1 | -34.9% (active) |
| CC1CN(C(=O)CCC(=O)NCCCN2CCC(Cc3ccccc3)CC2)c2cc(Cl)ccc2O1 (configuration not stated) | -43.5% (active) |
| CCC(=O)N1CCc2cc(S(=O)(=O)NCCC(=O)Nc3cccc(C)c3C)ccc21 | -2.16% |
| Cc1cc(-c2ccccc2)n2nc(-c3ccccc3)cc2n1 | 5.34% |
| COc1ccc(NC(=O)/C(Cl)=C(/Cl)S(=O)Cc2ccc(C)cc2)cn1 (configuration not stated) | -37.4% (active) |
| Cc1ccccc1OCC(=O)Nc1c(C(=O)Nc2ccccc2F)oc2ccccc12 | -7.86% |
| Cc1ccc(NS(=O)(=O)c2ccc(C(=O)NCCCN3CCOCC3)cc2)cc1 | 26.5% |
| CCOC(=O)c1cccc(NC(=O)c2cc(S(=O)(=O)N3CCCC(C)C3)cn2C)c1 (configuration not stated) | -6.74% |
| Cc1ccc(NC(=O)CN2c3ccccc3S(=O)(=O)c3ccccc32)cc1F | -3% |
| CC(=O)N1CCN(CC(=O)Nc2ccc(C)c(F)c2)CC1 | 1.94% |
| COc1cc(C)ccc1OCCSc1nc2ccc(NC(=O)c3ccc(C)cc3)cc2s1 | 5.21% |
| O=C(CO/N=C/c1ccc(OC(F)F)cc1)NCc1ccc(F)cc1 | -6.98% |
| CC(C)c1ccc(N2CCN(C(=O)c3ccccc3NC(=O)/C=C(\C(=O)O)c3ccccc3)CC2)cc1 | -3.41% |
| CC(=O)N1CCCc2cc(S(=O)(=O)Nc3ccc(Cl)cc3F)ccc21 | -13.2% |

| SMILES | activity change, negative = inhibition |
| --- | --- |
| O=C(CSc1nccn1Cc1ccc(Cl)cc1)NCc1ccccc1 | -34.5% (active) |
| O=C(Nc1ccncc1)c1ccccc1[N+](=O)[O-] | -0.321% |
| Cc1ccc(C(=O)N/C(=C/c2cccs2)C(=O)N2CCCCC2)cc1 | -1.28% |
| COc1cc(COCC(O)CN2CCN(Cc3ccc4c(c3)OCO4)CC2)cc(OC)c1OC (configuration not stated) | -31.1% (active) |
| Cc1cc(-c2ccc(S(=O)(=O)N3CCc4ccccc4C3)s2)on1 | -15.7% |
| Cc1ccc(Cl)cc1NC(=O)Cc1ccc(-n2c(C)nc3cccnc32)cc1 | 13% |
| Cc1cccc(-n2ccnc2SCC(=O)Nc2cc(C(F)(F)F)ccc2Cl)c1 | -5.92% |
| COc1ccc(N2CCN(S(=O)(=O)CCNC(=O)C(c3ccccc3)c3ccccc3)CC2)cc1 | -1.95% |
| Cc1ccc(NC(=O)Nc2sc3nc4n(c(=O)c3c2C)CCC(C)CC4)c(Cl)c1 (configuration not stated) | 10.9% |
| O=C(Nc1cc(C(F)(F)F)ccc1Cl)c1ccc2c(c1)CCN2S(=O)(=O)c1ccccc1 | 3.06% |
| COc1cc(OC)c(N2CC(C(=O)Nc3cc(Cl)ccc3N3CCOCC3)CC2=O)cc1Cl (configuration not stated) | -18.4% |
| COc1ccc(CNc2nc(-c3ccc(Cl)cc3)cc(C(F)(F)F)n2)cc1 | -13.9% |
| CC(C)Oc1ccc(CN2CCC(n3nccc3NC(=O)c3cccnc3)CC2)cc1 | 8.77% |
| COc1cccc(C(O)Cc2nc3ccccc3n2C)c1OC (configuration not stated) | 5.85% |
| O=C(Nc1ccc(Br)cc1)c1ccc(Br)c(S(=O)(=O)NCc2ccccc2)c1 | -21.6% |
| Cc1ccc(C(C)NC(=O)Cn2nc(C)c([N+](=O)[O-])c2C)cc1 (configuration not stated) | -12% |
| CCC1CCCCN1C(=O)Cn1c(=O)n(CCCCCC(=O)NCc2ccccc2)c(=O)c2sccc21 (configuration not stated) | -26.9% |
| C[C@H](NC(=O)c1nc[nH]c1C(=O)NCC(=O)OC(C)(C)C)C(=O)OCc1ccccc1 | -24.2% |
| CC(=O)N/N=C(\C)c1ccc(Br)cc1Br | 25.3% |
